# Screens: PubChem, several laboratories
# Hits are enriched below; roughly 4.1% of the tested compounds scored in any of these assays.
# ALR H2O2 inh: inhibitors of human ALR sulfhydryl oxidase, primary screen, biochemical, H2O2 detection, HRP-luminol luminescence, single point | FAD-linked sulfhydryl oxidase ALR (Homo sapiens), P55789 | purified ALR, DTT oxidation | inhibition, % (test concentration not listed) | 290,000 compounds, 3.8% hits;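 active = mean replicate inhibition above about 79%, with every replicate also reaching it, limit read from the data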
# Target sequence (P55789 whole entry, looked up): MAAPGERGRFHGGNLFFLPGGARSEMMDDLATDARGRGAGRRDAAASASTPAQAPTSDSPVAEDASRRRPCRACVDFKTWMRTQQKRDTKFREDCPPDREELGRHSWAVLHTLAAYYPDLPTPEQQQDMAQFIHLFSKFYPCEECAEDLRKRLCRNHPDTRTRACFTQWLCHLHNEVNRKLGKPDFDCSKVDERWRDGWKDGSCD
# IDE cell activ: human IDE activators in live cells, primary screen, fluorescence polarization, HEK cells, FAbeta-B substrate. Insulin-degrading enzyme (Homo sapiens), P14735. FAbeta-B cleavage; 0% vehicle, 100% cell-free pure enzyme wells. activation, % at 5.96 µM. 340,000 compounds, 0.073% hits;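 active = activation above the mean of all tested compounds plus 3 SD, set per screening campaign, cut at about 17% in these data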
# PfM18AAP inh-1: PfM18AAP inhibitors, malaria aminopeptidase, primary screen, biochemical, QFRET, recombinant enzyme; M18 aspartyl aminopeptidase (Plasmodium falciparum 3D7); H-Glu-NHMec fluorogenic cleavage; inhibition, % at 7.35 µM; 290,000 compounds, 1.2% hits; AID 1822, 2009;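 active = inhibition above the campaign mean inhibition over all tested compounds plus 3 SD, cut at about 28% in these data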;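 note: 0% = plate median of test compound wells and 100% = 2 mM ZnCl2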
# PolyA inhibitor: polyadenylation inhibitors in yeast reporter cells, primary screen, luminescence, S. cerevisiae | S. cerevisiae SKY197-pL101 polyadenylation reporter, beta-gal luminescence; efflux-impaired pdr1/pdr3 knockout yeast; score 100 = 6 SD above DMSO | 300,000 compounds, 0.02% hits | activity score, % at 12 µM;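 active = lowest replicate activity score at least 50, where 100 means six control SD above control mean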;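 note: yeast exposed to compound for 9 h at 30 °C; higher score means more reporter readthrough which indicates perturbed polyadenylation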
# IDE cell inh: human IDE inhibitors in live cells, primary screen, fluorescence polarization, HEK cells, FAbetaB substrate; FAbetaB cleavage; inhibition, % at 5.59 µM; 320,000 compounds, 0.41% hits; AID 434962, 2010;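 active = percent inhibition above the average of all tested compounds plus 3 SD, set per screening campaign, cut at about 16% in these data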;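 note: IDE supplied by intact live HEK cells; FP after avidin binding of uncleaved biotin substrate so inhibition keeps polarization high; 0% = DMSO wells and 100% = 60 µM reference IDE inhibitor Ii1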
# CaV13 ICDI inh: Primary screen for inhibitors of IQ motif and Ca2+-dependent inactivation inhibitor domain binding in CACNA1D, Förster resonance energy transfer in living cells, … | HEK cells, CFP/YFP FRET ICDI-IQ, plate reader, 10 min; percent FRET-ratio fall versus neutral wells | inhibition, % at 12.3 µM | 340,000 compounds, 0.098% hits;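 active = mean replicate inhibition of at least 30% and at least 1% of replicates passing that level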;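 note: 0% = median of the neutral control wells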
# PfM18AAP inh-2: PfM18AAP inhibitors, malaria aminopeptidase, confirmation, biochemical, QFRET, recombinant enzyme, triplicate | H-Glu-NHMec fluorogenic cleavage | AID 2170, 2009 | shares compounds with PfM18AAP inh-1 | inhibition, % at 7.35 µM | 2,400 compounds, 28% hits;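 active = mean inhibition over replicate wells above the hit cutoff set for the earlier primary screen, cut at about 29% in these data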;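 note: 0% = median of test compound wells and 100% = 2 mM ZnCl2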
# CTSL1 confirm: cathepsin L1 inhibitors, retest, confirmation, counter-screen for PFM18AAP inhibitor project, biochemical, QFRET, triplicate; shares compounds with PfM18AAP inh-1; purified cathepsin L1, Z-Leu-Arg-MCA fluorescence; inhibition, % at 5.96 µM; 2,400 tested, under 10 active; AID 2178, 2009;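 active = average inhibition across replicates above the hit cutoff set in the earlier primary screen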;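 note: 0% = median of test compound wells and 100% = Z-Phe-Ala-diazomethylketone 1 µM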
# Target sequence (P07711 whole entry, looked up): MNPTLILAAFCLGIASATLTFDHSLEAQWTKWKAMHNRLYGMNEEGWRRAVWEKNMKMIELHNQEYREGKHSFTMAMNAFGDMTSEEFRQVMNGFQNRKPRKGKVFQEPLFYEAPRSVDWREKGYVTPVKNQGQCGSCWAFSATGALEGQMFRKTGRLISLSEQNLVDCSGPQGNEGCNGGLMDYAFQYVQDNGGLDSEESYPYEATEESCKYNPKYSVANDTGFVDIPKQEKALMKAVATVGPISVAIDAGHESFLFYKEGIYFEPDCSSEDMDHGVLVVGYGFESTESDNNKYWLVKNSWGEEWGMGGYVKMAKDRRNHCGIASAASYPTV
# Numbers without * were called inactive; ? = inconclusive; . = not tested or not shown.
SMILES,ALR H2O2 inh,IDE cell activ,PfM18AAP inh-1,PolyA inhibitor,IDE cell inh,CaV13 ICDI inh,PfM18AAP inh-2,CTSL1 confirm
Cc1cc(C)c(S(=O)(=O)N2C[C@H]3CON(C)[C@H]3C[C@H]2c2ccc(-n3ccnc3)cc2)c(C)c1,.,.,.,.,.,-4,.,.
Cc1cc(N/N=C/c2ccc(O)c(C)c2O)nc(-c2ccccc2O)n1,4,-1,44*,-16,11,-4,38*,4
COc1cc(N/N=C/c2ccccc2O)ncn1,21,-3,41*,-13,0,-6,-18,4
CC(C)NC(=O)c1csc(COCCO)n1,.,.,.,.,.,-9,.,.
Cc1nn(C)c(C)c1NC(=O)CCCSc1nc(-c2ccco2)cc(C(F)(F)F)n1,-1,3,-2,-11,1,.,.,.
C=CCc1cccc(/C=N/c2ncn[nH]2)c1O,.,6,57*,-9,1,-5,43*,-4
CN(CC(=O)Nn1cnnc1)S(=O)(=O)c1ccccc1,-5,5,32*,13,-3,-4,20,-5
O=C(NCCc1ccco1)c1cc(COc2cccc(C(F)(F)F)c2)on1,1,3,-12,12,3,-7,.,.
CC(NC(=O)C12CC3CC(CC(C3)C1)C2)C(=O)N/N=C/C1=C(N2CCOCC2)C(=C\c2ccccc2)/CC1 (stereo not drawn),-1,-6,-3,10,2,-2,.,.
Cc1ccc(-c2nc(CSCC(=O)Nc3cc(C)on3)c(C)o2)cc1,.,1,0,-7,-1,-7,.,.
CC(C)[C@@H](C)/C=C/[C@@H](C)[C@H]1CC[C@@H]2[C@]1(C)CCC1[C@]23C=C[C@]2(C[C@@H](O)CC[C@]12C)N(c1ccc(Br)cn1)O3 (stereo partly drawn),.,.,.,.,.,-9,.,.
O=CN/C=C/c1cc(O)ccc1O,98*,-19,61*,.,4,.,83*,0
CC(C)OP(=O)(OC(C)C)C1(O)C(=O)Nc2ccccc21 (stereo not drawn),-6,-3,6,4,-10,.,.,.
CCOc1cc(/C=C2\CN(C)C/C(=C\c3ccc(O)c(OCC)c3)C2=O)ccc1O,.,5,44*,?,3,-4,10,7
O=C(CSc1ccccn1)Nc1ccc(Cl)cn1,-4,-2,-5,1,3,5,.,.
COc1ccc(NC(=S)Nn2cnnc2)cc1OC,.,2,79*,-7,7,3,76*,0
C=CCNC(=O)/C(C#N)=C\c1cc(Cl)c(O)c(OCC)c1,28,-12,24,-25,9,-5,.,.
Nc1nncn1C(=O)c1ccccc1Cl,1,2,60*,11,-3,-8,55*,-1
Oc1ccc(/C=N/N2CCCCC2)cc1O,99*,-2,66*,18,2,-3,32*,-2
O=C(COC(=O)CC1CC2CCC1C2)NCc1ccccc1 (stereo not drawn),-2,1,.,.,6,-5,.,.
Cc1cc(=O)n2[nH]c(N)c(N=Nc3ccccc3)c2n1,31,2,41*,-22,-8,-5,32*,8
Cc1oc(-c2ccc(Cl)cc2)nc1CN1CCC(C(=O)NCc2cccs2)CC1,.,0,-19,25,-2,-6,.,.
O=C(c1cc(-c2cccc(Cl)c2)on1)N1CCN(c2ccc(F)cc2)CC1,.,0,2,0,1,-7,.,.
Cc1ccc(-c2nnc(N3CCN(C(=O)CSc4ncn[nH]4)CC3)c3ccccc23)cc1,-1,2,42*,.,3,.,-1,0
Cc1c(Br)c(=O)oc2c(Br)c(O)c(O)cc12,98*,2,39*,-4,9,-3,9,-10
SMILES,ALR H2O2 inh,IDE cell activ,PfM18AAP inh-1,PolyA inhibitor,IDE cell inh,CaV13 ICDI inh,PfM18AAP inh-2,CTSL1 confirm
COC(=O)c1ccc(CSC2=NC[C@@H]3[C@@H]4C(=O)N(C)C(=O)[C@@H]4[C@](Cc4ccccc4)(C(=O)OC)N23)cc1,.,0,.,.,.,-5,.,.
Nc1ccc(C(=O)NC2CCSc3ccccc32)cc1[N+](=O)[O-] (stereo not drawn),0,6,0,-6,0,-1,.,.
O=C(NNc1cccc(Cl)n1)c1c(F)cccc1F,.,5,20,-9,-2,-6,.,.
CCOc1c(Nc2ccccc2O)c(=O)c1=O,40,5,35*,6,0,-4,-28,1
Oc1ccc(Br)cc1CNc1cccc2cccnc12,.,1,46*,0,1,-21,-3,103*
O=C(CSc1ncn[nH]1)c1ccc(OC(F)F)cc1,16,-2,39*,9,0,5,15,-4
CCC(C(=O)NC1CCCC1)n1c(-c2ccnc3ccccc23)nc2ccccc21 (stereo not drawn),.,.,.,.,.,-4,.,.
CCC(C)N(C)C1CCN(C(=S)Nc2cccc(SC)c2)CC1 (stereo not drawn),-3,5,41*,-1,2,4,-21,1
CCOC(=O)c1sc(N2C(=O)C(O)=C(C(=O)c3ccco3)C2c2ccco2)nc1C (stereo not drawn),.,0,32*,-9,-2,-5,-43,-2
COc1ccc(C(=O)n2cnnc2N)cc1,5,5,48*,6,3,-6,61*,1
COC(=O)C(CCCCNC(=O)c1ccc([N+](=O)[O-])cc1)NC(=O)c1ccc([N+](=O)[O-])cc1 (stereo not drawn),-7,2,-7,30,3,-12,.,.
Cc1ccc(NC(=O)C2CCN(S(=O)(=O)c3c(C)n[nH]c3C)CC2)c(C)c1,-1,-5,-6,21,0,-7,.,.
CCOCCCNC(=S)N(CCN(C)C)Cc1cc2cc3c(cc2[nH]c1=O)OCCO3,.,2,14,-11,7,-20,.,.
CCOc1ccc(C(=O)c2ccc(OCC)c(N)c2)cc1N,-1,1,-2,-5,1,-4,.,.
O=C(Nc1ccc(F)cc1)C1CCCO1 (stereo not drawn),-4,4,7,-2,2,-5,.,.
